# The whole screen tested about 340,000 compounds, of which about 3,300 (0.97%) were called active. This excerpt belongs to a sample that is enriched for actives. Unmarked numbers belong to inactive results.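 The calls were made as follows: active = mean activation above about 17%, with every replicate also reaching it (limit read from the data, passing the limit was not always enough); inconclusive = only one of the two conditions met; inactive = the rest.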
# Target: Protein FosB (Mus musculus) (UniProt P13346)
# Assay: enhancers of mouse delta FosB DNA binding – biochemical, fluorescence polarization, TAMRA-CDK5 oligo, single point, primary screen (AID 493131);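 also: fluorescence polarization rise as delta FosB binds a TAMRA Cdk5 AP-1 oligo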
# Settings: purified delta FosB, at 25 µM, hits give high values, percent of positive-control signal above neutral wells
# Protein FosB (Mus musculus), sequence (P13346 whole entry, looked up): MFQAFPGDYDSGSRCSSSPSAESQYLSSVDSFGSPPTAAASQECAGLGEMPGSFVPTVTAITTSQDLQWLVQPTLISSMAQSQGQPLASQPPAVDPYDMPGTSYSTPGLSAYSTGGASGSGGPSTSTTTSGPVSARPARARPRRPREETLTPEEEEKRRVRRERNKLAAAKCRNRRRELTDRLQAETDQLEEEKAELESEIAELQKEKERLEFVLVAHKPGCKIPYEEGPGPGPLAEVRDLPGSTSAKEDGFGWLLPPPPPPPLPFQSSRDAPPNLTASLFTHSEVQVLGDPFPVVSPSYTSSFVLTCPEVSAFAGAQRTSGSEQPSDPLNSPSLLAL
row,SMILES,activation
1,O=C(CN1C(=O)S/C(=C\c2ccccc2F)C1=O)NCCCn1ccnc1,-4.31%
2,CCN(CC(=O)NCc1ccc(F)cc1)S(=O)(=O)c1ccc(Cl)s1,6.54%
3,COC(=O)c1ccc(CNC(=O)c2ccc3oc(C(C)C)nc3c2)cc1,-7.42%
4,Cc1ccccc1-c1nc(CS(=O)(=O)CC(=O)N2CCc3ccccc3C2)c(C)o1,-5.6%
5,Cc1ccc2nc(NC(=O)C3CCN(S(=O)(=O)c4ccc5c(c4)oc(=O)n5C)CC3)sc2c1,28.8% (active)
6,N#CCCN1CCN(S(=O)(=O)c2ccc(S(=O)(=O)NC3CCCCC3)cc2)CC1,-3.88%
7,COc1cccc(CNC(=O)Cc2csc(Nc3nc(=S)[nH]c4ccccc34)n2)c1,12.2%
8,Cc1ccc(S(=O)(=O)N2CCC(Oc3ccc(-n4cnnn4)cc3)CC2)cc1,58.6% (active)
9,COc1ccccc1OCC(=O)Nc1ccccc1C(=O)NC1CC1,-0.401%
10,Oc1ccc(C2Nc3cccc4cccc(c34)N2)cc1,58.9% (active)
11,COc1cc(NS(=O)(=O)c2ccc(NC(=O)c3ccc([N+](=O)[O-])cc3)cc2)ncn1,-0.999%
12,C#CCOCCOCCOCCNc1nc(N2CCN(C(=O)[C@H](Cc3ccc(O)cc3)n3cc(C(N)CC(C)C)nn3)CC2)nc(N2CCN(C(=O)[C@H](CCC(=O)O)n3cc(C(N)[C@H](C)CC)nn3)CC2)n1 (stereo not given in full),2.04%
13,Cc1cc(NC(=O)CSc2nc3cc(Cl)ccc3c(=O)n2Cc2ccco2)no1,41.2% (active)
14,Cc1ccc(S(=O)(=O)N2CCN(C(=O)COC(=O)c3c(C)cc(C)cc3C)CC2)c(C)c1,-5.88%
15,Cc1ccc(OCC(=O)Nc2ccccc2C(=O)NC2CC2)cc1,-7.85%
16,COc1ccc(Cn2c(O)c(/C=C3/C=CC=N3)c(=O)[nH]c2=O)cc1,25.7% (active)
17,CN(C)CCN(C(=O)CN1C(=O)c2ccccc2C1=O)c1nc2cc3c(cc2s1)OCCO3,38% (active)
18,C=CCn1c2ccccc2c2nnc(SCc3[nH]c(=O)[nH]c3C(=O)CCCCC(=O)OCC)nc21,-0.527%
19,COc1ccc(S(=O)(=O)NCCOc2ccccc2)cc1F,7.41%
20,CCOc1ccc2c(=O)c(-c3ccc4c(c3)OCCCO4)c(C)oc2c1,5.27%
21,O=C(NN=CC=Cc1ccccc1)C(O)C(O)C(=O)NN=CC=Cc1ccccc1 (stereo not given),2.15%
22,Cc1cc(C)n2nc(CNS(=O)(=O)c3c(F)c(F)c(F)c(F)c3F)nc2n1,-1.9%
23,COc1cc(C2C(C(=O)Nc3ccccc3OC)=C(C)Nc3ncnn32)ccc1O (stereo not given),-9.43%

row,SMILES,activation
1,C/C=C(\C)C(=O)N1CC2(CC(c3cccc(NC(=O)CCCCC)c3)=NO2)C[C@@H]1C(N)=O (stereo not given in full),-1.2%
2,COc1ccc(C(CNC(=O)c2ccc(S(=O)(=O)Nc3ccccc3F)cc2)N(C)C)cc1 (stereo not given),1.38%
3,COc1ccc(Cl)cc1NC(=O)CNc1ccccc1F,0.137%
4,CC(C)CN(C(=O)COC(=O)c1ccc(Cl)c(N)c1)c1c(N)n(Cc2ccccc2)c(=O)[nH]c1=O,0.351%
5,CC(Sc1nc2cc(Cl)ccc2s1)C(=O)Nc1ccc2c(c1)OCO2 (stereo not given),-3.52%
6,CCCCNC(=O)C(C)N(CCN(C)C)C(=O)CCCN1C(=O)NC(c2ccc(Cl)cc2)C(C(=O)OCc2ccccc2)=C1C (stereo not given),-3.28%
7,COC(=O)CNC(=O)c1ccc(OC2CCN(C(=O)C3CC3)CC2)cc1,4.73%
8,COc1ccc(C(=O)Nc2c(N)nc(SCC(=O)Nc3ccc(C(C)=O)cc3)[nH]c2=O)cc1,22% (active)
9,C/C(=N\N)c1c(-c2ccccc2)c2cc(Br)ccc2[nH]c1=O,-5.15%
10,Cc1ccsc1C(=O)NNC(=O)COc1ccc(Br)cc1,-0.652%
11,CC(C)c1c(C(=O)N/N=C/c2ccc(-c3ccccc3)cc2)nnn1-c1nonc1N,-2.45%
12,O=C(NCCc1ccccn1)c1cc(-c2ccc(Cl)cc2)nc2ccccc12,-16.7%
13,COc1ccccc1CNC(=O)Cn1c(=O)oc2cc(Cl)ccc21,46.6% (active)
14,O=[N+]([O-])c1ccc(N2CCN(c3ccc(O)cc3)CC2)c(Cl)c1,-9.93%
15,COc1ccc(C2NC(=O)c3ccccc3N2)cc1 (stereo not given),-0.293%
16,c1ccc(C[C@H]2CNCCN2CCC23CC4CC(CC(C4)C2)C3)cc1,20.1% (active)
17,O=C(Cn1cc(-c2nnnn2-c2ccc(Cl)cc2)c(=O)c2ccccc21)c1ccccc1,114% (active)
18,CCOc1ccc(Cn2nnc(C(=O)Nc3ccc(OC)cc3OC)c2N)cc1,7.56%
19,C/C(=N\NC(=O)c1ccccc1F)c1ccccn1,-8.45%
20,O=C(O)C1CCN(S(=O)(=O)N2CCOCC2)CC1,1.05%
21,O=C(Nc1cccnc1Cl)c1cc(-c2ccccc2O)on1,64.8% (active)
22,CCc1nnc(NS(=O)(=O)c2ccc(NC(=S)NC(=O)/C=C/c3cccs3)cc2)s1,-19.1%
23,COC(=O)c1sc2ncccc2c1OCc1ccc(Cl)cc1Cl,17% (active)

row,SMILES,activation
1,NC(N)=Nc1nc2ccc(Br)cc2c(=O)[nH]1,42.4% (active)
2,CCOC(=O)C1=C(O)/C(=C/c2cc(C)n(-c3ccccc3)c2C)N=C1C,-14.4%
3,S=c1c2[nH]cnc2ncn1CCSc1ncnc2nc[nH]c12,3.83%
4,CCSc1ccccc1C(=O)Nc1ccc2c(c1)OCO2,0.935%
5,CC(C)=C1C2CCC1C1C(=O)N(NC(=O)c3ccco3)C(=O)C21 (stereo not given),5.44%
6,Cc1ccccc1Nc1c([N+](=O)[O-])ccc2nonc12,-0.872%
7,C#CCOCCOCCOCCNc1nc(N2CCN(C(=O)[C@H](CCC(=O)O)n3cc(CN)nn3)CC2)nc(N2CCN(C(=O)[C@H](CCC(=O)O)n3cc(CN)nn3)CC2)n1,-0.339%
8,CCCCCCCCCCOC(=O)Cn1c(COc2ccc(C)cc2)[n+](C)c2ccccc21,38.3% (active)
9,Cc1ccccc1NC(=O)c1ccc(COc2ccc3c(C)cc(=O)oc3c2)cc1,22.2% (active)
10,COc1ccc(NC(=O)CCC(=O)N2CCN(S(=O)(=O)c3ccc(C)cc3)CC2)c(OC)c1,-2.45%
11,CCn1ccnc1CNC(=O)CC1C(=O)NCCN1Cc1ccc(F)cc1Cl (stereo not given),-11.3%
12,CC(=O)Nc1ccc(Nc2c([N+](=O)[O-])cc(S(C)(=O)=O)cc2[N+](=O)[O-])cc1,9.05%
13,CCN(CC)CCCNC(=S)N(CCO)Cc1cc2cc3c(cc2[nH]c1=O)OCO3,-3.62%
14,CS(=O)(=O)N1CCc2nc(-c3ccccc3)sc2C1,-1.76%
15,C/C(CC(=O)Nc1cccc(C(F)(F)F)c1)=N\NC(=O)C(=O)NCC(C)C,-12.7%
16,COc1ccccc1CNC(=O)COC(=O)CNS(=O)(=O)c1ccc(NC(C)=O)cc1,0.477%
17,Cc1cc(C)cc(NC(=O)C(OC(=O)c2ccc(O)cc2)c2ccccc2)c1 (stereo not given),6.84%
18,O=S(=O)(c1ccc(Cl)cc1)c1nc(-c2ccccc2F)oc1NCCN1CCOCC1,-12.7%
19,CC(=O)Nc1ccc(NC(=O)COc2ccc(-c3ccccc3)cc2)cc1,14.5%
20,Cc1ccc2nc(N(CCN(C)C)C(=O)C3=COCCO3)sc2c1,-2.06%
21,O=C(NCc1cccnc1)C(=O)Nc1nc(-c2ccccc2)cs1,-5.18%
22,CCOC(=O)COn1c(=O)c(-c2ccc(OCC)cc2)[n+]([O-])c2ccccc21,-3.65%
23,N#Cc1c(N)nc2c3c(sc(=N)c2c1N)NC(=O)CC3c1ccccc1Cl (stereo not given),57.2% (active)

row,SMILES,activation
1,CN(C)CCN(C(=O)C1CCCCC1)c1nc2cc3c(cc2s1)OCO3,7.71%
2,Cc1cc(C)cc(NC(=O)CN2C(=O)c3ccccc3C2=O)c1,3.94%
3,COc1ccc(Cn2c(=S)[nH]c3cc(C(=O)NCCCN4CCOCC4)ccc3c2=O)cc1,-7.8%
4,COc1ccc(C(CNC(=O)c2cccc(S(=O)(=O)Nc3ccc(Br)cc3)c2)N(C)C)cc1 (stereo not given),14%
5,Cc1oc(-c2cccc(Cl)c2)[n+]([O-])c1C,7.9%
6,COc1ccc(S(=O)(=O)N2CCC(C(=O)NCCC(=O)NCc3cccc(OC)c3)CC2)cc1,-3.09%
7,CCC1=C(OC(=O)N(CC)CC)N2C(=O)OC(=NCCc3c[nH]c4ccccc34)[C@]2(C)[C@H]2C1=CC[C@H]1C(=O)N(CC)C(=O)[C@H]12,-18.3%
8,O=C(Nn1cnc2ccccc2c1=O)c1ccc(F)cc1Cl,-11%
9,C=CCC(NCc1ccco1)c1ccc(OC)cc1 (stereo not given),-0.535%
10,Cc1ccc(OCc2cc(C(=O)N(C)CCn3ccnc3C)no2)cc1C,-7.77%
11,COc1ccc(N2CCN(C(=O)[C@@H](NC(=O)c3cc(OC)cc(OC)c3)C(C)C)CC2)cc1,-9.58%
12,O=C(NCCCN1CCOCC1)c1cc2c(s1)CCC2,-3.83%
13,CC1C(=O)Nc2ccccc2N1C(=O)c1ccc(F)cc1F (stereo not given),1.98%
14,COc1cccc(/C=N/NC(=O)c2[nH]nc3c2CCc2ccccc2-3)c1O,76.1% (active)
15,O=C(CS(=O)(=O)c1ccccc1)Nc1ccc(S(=O)(=O)Nc2ccccn2)cc1,1.81%
16,CCN(C(=O)COC(=O)c1ccc(COc2ccc3c(C)cc(=O)oc3c2)cc1)C1CCS(=O)(=O)C1 (stereo not given),2.03%
17,Cc1ccc(NNC(=O)c2cccs2)cc1Cl,-4.02%
18,Nc1nonc1-n1nnc(C(=O)N/N=C/c2ccc(Cl)cc2)c1-c1ccc2c(c1)OCO2,32.2% (active)
19,COc1ccc(OC)c(S(=O)(=O)Nc2c(C)nn(C)c2C)c1,1.81%
20,CC(C)C(OC(=O)c1cccs1)C(=O)NC1CCCCC1 (stereo not given),0.731%
21,Cc1nc(-c2ccc(Cl)cc2)sc1C1(C)CC(c2ccc(Br)cc2)=NO1 (stereo not given),-6.82%
